# Results taken from PubChem BioAssay (NCATS).
# Inconclusive results are not listed. A call without a number means that no potency is given here. A number with no mark means an inactive call. Active and inactive are the calls of the source. Calls come from the whole dose curve; as a rule, active = well fitted curve in the direction sought with a large enough effect; inconclusive = small, poorly fitted or top-dose-only effect, or another doubt; inactive = no such curve, though single readings can be large; an effect the other way counts as inactive or inconclusive.
# Key:
# [1] = qHTS of pediatric cancer cell lines to identify multiple opportunities for drug repurposing: Primary screen for SK-N-MC cells (AID 1347093); note: potency is the fitted concentration of half-maximal effect
# How it was run: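 Metabolically active cells were quantified by ATP-dependent luminescence (CellTiter-Glo, 15 min at room temperature) following 48 h treatment. Cells had been plated at 500-1,000 per well and settled for 5 h beforehand.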
# [2] = qHTS of pediatric cancer cell lines to identify multiple opportunities for drug repurposing: Primary screen for BT-37 cells (AID 1347094); note: potency is the fitted concentration of half-maximal effect
# How it was run: (§1)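 CRCs from 8- or 11-point titrations (lowest final 0.59 nM NPC, 0.78 nM MIPE). Cell viability: CellTiter-Glo after 48 h incubation, 15 min room-temperature development, luminescence imaging.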
# [3] = qHTS of pediatric cancer cell lines to identify multiple opportunities for drug repurposing: Primary screen for NB-EBc1 cells (AID 1347095); note: potency is the fitted concentration of half-maximal effect
# How it was run: as §1
# [4] = qHTS of pediatric cancer cell lines to identify multiple opportunities for drug repurposing: Primary screen for U-2 OS cells (AID 1347096); note: nearly all actives have a fitted effect of over 50% in size; note: potency is the fitted concentration of half-maximal effect
# How it was run: (§2)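 Viability after 48 h compound treatment at 37C, 500-1,000 cells/well, read as ATP luminescence with CellTiter-Glo. Primary screens used 11-point (MIPE, 0.78 nM-46 µM) or 8-point (NPC, 0.59 nM-46 µM) final concentrations; follow-up screens used 11-point dilutions.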
# [5] = qHTS of pediatric cancer cell lines to identify multiple opportunities for drug repurposing: Primary screen for Saos-2 cells (AID 1347097); note: nearly all actives have a fitted effect of over 40% in size; note: potency is the fitted concentration of half-maximal effect
# How it was run: as §1
# [6] = qHTS of pediatric cancer cell lines to identify multiple opportunities for drug repurposing: Primary screen for SK-N-SH cells (AID 1347098); note: nearly all actives have a fitted effect of over 65% in size; note: potency is the fitted concentration of half-maximal effect
# How it was run: (§3)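 Cells (500-1,000/well) rested 5 h, then received compounds for 48 h; metabolically active cells were measured by CellTiter-Glo luminescence. Final concentrations spanned up to 46 µM (MIPE, 11-point) or 0.59 nM-46 µM (NPC, 8-point) in primary screens, 11-point in follow-ups.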
# [7] = qHTS of pediatric cancer cell lines to identify multiple opportunities for drug repurposing: Primary screen for NB1643 cells (AID 1347099); note: nearly all actives have a fitted effect of over 50% in size; note: potency is the fitted concentration of half-maximal effect
# How it was run: as §1
# [8] = qHTS of pediatric cancer cell lines to identify multiple opportunities for drug repurposing: Primary screen for LAN-5 cells (AID 1347100); note: potency is the fitted concentration of half-maximal effect
# How it was run: as §2
# [9] = qHTS of pediatric cancer cell lines to identify multiple opportunities for drug repurposing: Primary screen for Rh18 cells (AID 1347102); note: nearly all actives have a fitted effect of over 65% in size; note: potency is the fitted concentration of half-maximal effect
# How it was run: as §2
# [10] = qHTS of pediatric cancer cell lines to identify multiple opportunities for drug repurposing: Primary screen for RD cells (AID 1347104); note: nearly all actives have a fitted effect of over 55% in size; note: potency is the fitted concentration of half-maximal effect
# How it was run: as §1
# [11] = qHTS of pediatric cancer cell lines to identify multiple opportunities for drug repurposing: Primary screen for control Hh wild type fibroblast cells (AID 1347106);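 note: series mostly up to about 46 µM; a drop in luminescence marks cytotoxicity and a rise apparent proliferation; nearly all actives have a fitted effect of over 55% in size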
# How it was run: as §2
# [12] = qHTS of pediatric cancer cell lines to identify multiple opportunities for drug repurposing: Primary screen for Rh30 cells (AID 1347107); note: series mostly up to about 46 µM; nearly all actives have a fitted effect of over 75% in size
# How it was run: as §2
# [13] = qHTS of pediatric cancer cell lines to identify multiple opportunities for drug repurposing: Primary screen for BT-12 cells (AID 1347101); note: nearly all actives have a fitted effect of over 25% in size; note: potency is the fitted concentration of half-maximal effect
# How it was run: as §3
# [14] = qHTS of pediatric cancer cell lines to identify multiple opportunities for drug repurposing: Primary screen for OHS-50 cells (AID 1347103); note: nearly all actives have a fitted effect of over 40% in size; note: potency is the fitted concentration of half-maximal effect
# How it was run: as §3
# [15] = qHTS of pediatric cancer cell lines to identify multiple opportunities for drug repurposing: Primary screen for Rh41 cells (AID 1347108); note: nearly all actives have a fitted effect of over 70% in size; note: potency is the fitted concentration of half-maximal effect
# How it was run: as §1
# [16] = qHTS of pediatric cancer cell lines to identify multiple opportunities for drug repurposing: Primary screen for MG 63 (6-TG R) cells (AID 1347105); note: nearly all actives have a fitted effect of over 50% in size; note: potency is the fitted concentration of half-maximal effect
# How it was run: as §1
# [17] = qHTS of pediatric cancer cell lines to identify multiple opportunities for drug repurposing: Confirmatory screen for SK-N-MC cells (AID 1347111); settings: SK-N-MC cell viability;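 note: potency is the fitted concentration of half-maximal effect; cells exposed to compound for 48 h before the readout; nearly all actives have a fitted effect of over 70% in size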
# How it was run: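 SK-N-MC cells at 500-1,000 cells/well in growth media were pre-incubated 5 h, then exposed to compounds at 11-point dilutions for 48 h at 37 degrees C, 5% CO2. Viability was read as CellTiter-Glo luminescence.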
# [18] = qHTS of pediatric cancer cell lines to identify multiple opportunities for drug repurposing: Confirmatory screen for NB1643 cells (AID 1347109); note: nearly all actives have a fitted effect of over 45% in size
# How it was run: as §2
# [19] = qHTS of pediatric cancer cell lines to identify multiple opportunities for drug repurposing: Confirmatory screen for A673 cells (AID 1347110); note: potency is the fitted concentration of half-maximal effect; nearly all actives have a fitted effect of over 65% in size
# How it was run: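 Forty-eight-hour viability assay. Follow-up compounds ran at 11-point dilutions; positive control bortezomib at 2.3 uM final, neutral control DMSO.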
# [20] = qHTS of pediatric cancer cell lines to identify multiple opportunities for drug repurposing: Confirmatory screen for BT-12 cells (AID 1347112); note: nearly all actives have a fitted effect of over 55% in size
# How it was run: as §2
SMILES,Potency [1],Potency [2],Potency [3],Potency [4],Potency [5],Potency [6],Potency [7],Potency [8],Potency [9],Potency [10],outcome [11],Potency [12],Potency [13],Potency [14],Potency [15],Potency [16],Potency [17],Potency [18],Potency [19],Potency [20]
COc1ccc(CCN(C)CCCC(C#N)(c2cc(OC)c(OC)c(OC)c2)C(C)C)cc1OC (configuration not stated),inactive,inactive,inactive,inactive,inactive,inactive,inactive,inactive,inactive,inactive,inactive,inactive,,,,,,,,
C=CCc1ccccc1OCC(O)CNC(C)C (configuration not stated),inactive,inactive,inactive,inactive,inactive,inactive,inactive,inactive,inactive,,inactive,inactive,inactive,inactive,inactive,,,,,
CCN(CC)CCNC(=O)c1ccc(NC(C)=O)cc1,inactive,inactive,inactive,inactive,inactive,,inactive,inactive,inactive,inactive,inactive,inactive,inactive,inactive,inactive,inactive,,,,
C[C@H](CS)C(=O)N1CCC[C@H]1C(=O)O,inactive,inactive,inactive,inactive,inactive,,inactive,inactive,inactive,inactive,inactive,inactive,inactive,inactive,inactive,inactive,,,,
O=C(O)CP(=O)(O)O,inactive,inactive,inactive,inactive,inactive,,inactive,inactive,inactive,inactive,inactive,inactive,inactive,inactive,inactive,inactive,,,,
CCCCNC(=O)NS(=O)(=O)c1ccc(C)cc1,,inactive,inactive,inactive,inactive,inactive,inactive,inactive,inactive,inactive,inactive,,inactive,inactive,inactive,inactive,,,,
CC(C)(C)c1ccc(C(=O)CCCN2CCC(OC(c3ccccc3)c3ccccc3)CC2)cc1,21.1 µM (active),27.6 µM (active),,,26.6 µM (active),,,,,21.1 µM (active),inactive,,19.5 µM (active),15.5 µM (active),,,,,,
CCN(Cc1ccncc1)C(=O)C(CO)c1ccccc1 (configuration not stated),,inactive,inactive,inactive,inactive,inactive,inactive,inactive,inactive,inactive,inactive,,inactive,inactive,inactive,inactive,,,,
COC(=O)C1=C(C)NC(C)=C(C(=O)OC(C)(C)CN(C)CCC(c2ccccc2)c2ccccc2)C1c1cccc([N+](=O)[O-])c1 (configuration not stated),13.3 µM (active),,,,,,,18.8 µM (active),,,inactive,,,12.3 µM (active),,inactive,,,,
CCOC(=O)c1cnc2c(cnn2CC)c1NN=C(C)C,inactive,inactive,inactive,inactive,,,inactive,inactive,inactive,inactive,inactive,inactive,inactive,inactive,inactive,inactive,,,,
CC(N=C(NC#N)Nc1ccncc1)C(C)(C)C (configuration not stated),inactive,inactive,inactive,inactive,inactive,,inactive,inactive,inactive,inactive,inactive,inactive,inactive,,inactive,inactive,,,,
Nc1ncn([C@@H]2O[C@H](CO)[C@@H](O)[C@H]2O)c(=O)n1,21.1 µM (active),12.3 µM (active),,,,,7.5 µM (active),,,,,,8.71 µM (active),24.6 µM (active),,inactive,,,,
CCCN(CCC)CCc1cccc2c1CC(=O)N2,inactive,inactive,inactive,inactive,,,inactive,inactive,inactive,inactive,inactive,,inactive,inactive,inactive,inactive,,,,
O=C(CCNNC(=O)c1ccncc1)NCc1ccccc1,,inactive,inactive,inactive,inactive,inactive,inactive,inactive,inactive,inactive,inactive,,inactive,inactive,inactive,inactive,,,,
CC(C)COCC(CN(Cc1ccccc1)c1ccccc1)N1CCCC1 (configuration not stated),16.8 µM (active),27.6 µM (active),,,26.6 µM (active),27.3 µM (active),29.9 µM (active),,,26.6 µM (active),inactive,,,19.5 µM (active),,,,,,
CCCCCN(CCCCC)C(=O)C(CCC(=O)O)NC(=O)c1ccc(Cl)c(Cl)c1 (configuration not stated),,inactive,inactive,inactive,inactive,inactive,inactive,inactive,inactive,inactive,inactive,inactive,inactive,inactive,inactive,inactive,,,,
OC(CCN1CCCCC1)(c1ccccc1)C1CCCCC1 (configuration not stated),inactive,,inactive,inactive,,,inactive,inactive,inactive,,inactive,inactive,,,inactive,inactive,,,,
CC(=O)[C@]1(O)Cc2c(O)c3c(c(O)c2[C@@H](O[C@H]2C[C@H](N)[C@H](O)[C@H](C)O2)C1)C(=O)c1ccccc1C3=O,0.237 µM (active),0.174 µM (active),,6.68 µM (active),3.35 µM (active),0.433 µM (active),0.376 µM (active),,422 nM (active),,,,0.55 µM (active),1.1 µM (active),841 nM (active),2.11 µM (active),,,,
O=C1NCN(c2ccccc2)C12CCN(CCCC(c1ccc(F)cc1)c1ccc(F)cc1)CC2,16.8 µM (active),,,,13.3 µM (active),13.7 µM (active),inactive,,,,inactive,,13.8 µM (active),15.5 µM (active),,,,,,

SMILES,Potency [1],Potency [2],Potency [3],Potency [4],Potency [5],Potency [6],Potency [7],Potency [8],Potency [9],Potency [10],outcome [11],Potency [12],Potency [13],Potency [14],Potency [15],Potency [16],Potency [17],Potency [18],Potency [19],Potency [20]
NC(N)=N/N=C/c1c(Cl)cccc1Cl,inactive,inactive,inactive,inactive,inactive,,inactive,inactive,inactive,,inactive,inactive,,,inactive,inactive,,,,
Nc1nc(N)c2nc(-c3ccccc3)c(N)nc2n1,0.531 µM (active),13.8 µM (active),8.41 µM (active),,,,inactive,13.3 µM (active),inactive,23.7 µM (active),inactive,,13.8 µM (active),,inactive,inactive,3.69 µM (active),,,
N[C@@H](COP(=O)(O)O)C(=O)O,inactive,inactive,inactive,inactive,,inactive,inactive,inactive,inactive,inactive,inactive,inactive,inactive,inactive,inactive,inactive,,,,
CN(C)CCCN1c2ccccc2Sc2ccccc21,inactive,,,inactive,,,inactive,inactive,,,inactive,inactive,,17.4 µM (active),inactive,inactive,,,,
CN1CCN(C2=Nc3ccccc3Oc3ccc(Cl)cc32)CC1,inactive,,inactive,inactive,,inactive,inactive,inactive,inactive,inactive,inactive,inactive,,,inactive,inactive,,,,
COc1cc(C(=O)OCCCN2CCCN(CCCOC(=O)c3cc(OC)c(OC)c(OC)c3)CC2)cc(OC)c1OC,inactive,,inactive,inactive,inactive,,inactive,,inactive,,inactive,inactive,,,inactive,inactive,,,,
CN(C(=O)CCCOc1ccc2[nH]c(=O)ccc2c1)C1CCCCC1,inactive,inactive,inactive,inactive,,,inactive,inactive,inactive,inactive,inactive,inactive,,21.9 µM (active),,inactive,,,,
C#CCN(C)CCCOc1ccc(Cl)cc1Cl,inactive,inactive,inactive,inactive,,,inactive,inactive,inactive,,inactive,,inactive,,inactive,inactive,,,,
CC(C)(Oc1ccc(CCNC(=O)c2ccc(Cl)cc2)cc1)C(=O)O,inactive,inactive,inactive,inactive,,inactive,inactive,inactive,inactive,,inactive,inactive,inactive,inactive,inactive,inactive,,,,
NC(N)=NC(=O)Cc1c(Cl)cccc1Cl,inactive,inactive,,inactive,inactive,,inactive,inactive,inactive,inactive,inactive,,,,inactive,inactive,,,,
CC(=O)Nc1nnc(S(N)(=O)=O)s1,inactive,inactive,inactive,inactive,,,inactive,inactive,inactive,,inactive,inactive,inactive,inactive,inactive,inactive,,,,
CC(C)[N+](C)(CCOC(=O)C1c2ccccc2Oc2ccccc21)C(C)C,inactive,inactive,inactive,inactive,inactive,,inactive,inactive,inactive,inactive,inactive,,,inactive,inactive,inactive,,,,
CC(=O)Oc1cc(C(C)C)c(OCCN(C)C)cc1C,inactive,inactive,inactive,inactive,,inactive,inactive,inactive,inactive,inactive,inactive,inactive,inactive,inactive,inactive,inactive,,,,
Cc1cc(C)c(/C=C2\C(=O)Nc3ccccc32)[nH]1,18.8 µM (active),inactive,inactive,inactive,,inactive,inactive,inactive,inactive,,inactive,,inactive,15.5 µM (active),inactive,inactive,,,,
C[C@@H](O)[C@H]1C(=O)N2C(C(=O)O)=C(SCCN=CN)C[C@H]12,inactive,inactive,inactive,inactive,,inactive,inactive,inactive,inactive,,inactive,inactive,inactive,inactive,inactive,inactive,,,,
C[C@]12CC[C@@H]3c4ccc(O)cc4C[C@@H](CCCCCCCCCS(=O)CCCC(F)(F)C(F)(F)F)[C@H]3[C@@H]1CC[C@@H]2O (some centres not stated),9.44 µM (active),inactive,inactive,inactive,,,inactive,inactive,inactive,inactive,inactive,,inactive,,inactive,inactive,2.61 µM (active),inactive,11.7 µM (active),inactive
CNC1(C)C2CCC(C2)C1(C)C (configuration not stated),inactive,inactive,inactive,inactive,,,inactive,inactive,inactive,inactive,inactive,inactive,inactive,inactive,inactive,inactive,,,,
COc1cc2c(cc1OC)-c1cc(=Nc3c(C)cc(C)cc3C)n(C)c(=O)n1CC2,4.22 µM (active),,,inactive,,,,,inactive,,inactive,inactive,,21.9 µM (active),,,,,,
OCCN1CCN(CCCN2c3ccccc3C=Cc3ccccc32)CC1,inactive,inactive,inactive,inactive,inactive,,inactive,inactive,inactive,,inactive,,inactive,,inactive,inactive,,,,
